From PubChem BioAssay AID1159580 (chemical genetic matrix, 2015)
Values joined by “and” are separate entries in the source; they are usually repeats but may differ in a detail not shown here. Identical values can stand only once. The campaign covered roughly 5,500 compounds. About 2,000 (36%) were called active. Inconclusive results (about 18%) are left out. No stated cut-off is given here; in the data, active means normalized growth mostly below about 0.91 (no sharp cut-off); inconclusive means no clear call, values can overlap the other calls; inactive means mostly above about 0.92. This is one part of the list.

Test: chemical genetic growth profiling, strain panel (AID 1159580);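 further: tested at 20 µM; growth read once vehicle control cultures reached saturation at 30 °C; 1 = growth at the plate median or of vehicle wells; lower values mean less growth of the strain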
Details: S. cerevisiae deletion strains, growth OD

Measured: normalized growth

CCC(C)(C)C(=O)O[C@H]1C[C@@H](C)C=C2C=C[C@H](C)[C@H](CC[C@@H]3C[C@@H](O)CC(=O)O3)[C@H]21
inactive: locus YAL013W, strain DEP1, active compounds read low 0.99 | locus YAL030W, strain snc1, active compounds read low 1.01 | locus YBR009C, strain hhf1, active compounds read low 0.912 | locus YBR021W, strain FUR4, active compounds read low 0.861 | locus YBR171W, strain sec66, active compounds read low 0.998 | locus YBR229C, strain ROT2, active compounds read low 1.01 | locus YCL011C, strain gbp2, active compounds read low 0.944 | locus YCL029C, strain bik1, active compounds read low 1.04 | locus YCL061C, strain MRC1, active compounds read low 1.01 | locus YCL069W, strain vba3, active compounds read low 0.955 | locus YCR088W, strain abp1, active compounds read low 1.02 | locus YDL005C, strain med2, active compounds read low 1.02 | locus YDL035C, strain GPR1, active compounds read low 0.97 | locus YDL040C, strain nat1, active compounds read low 0.997 | locus YDL074C, strain BRE1, active compounds read low 0.866 | locus YDL101C, strain DUN1, active compounds read low 0.98 | locus YDL134C, strain PPH21, active compounds read low 1.01 | locus YDL185W, strain tfp1, active compounds read low 0.955 | locus YDL192W, strain arf1, active compounds read low 1.02 | locus YDR001C, strain nth1, active compounds read low 1.02 | locus YDR069C, strain doa4, active compounds read low 1 | locus YDR101C, strain arx1, active compounds read low 1.04 | locus YDR150W, strain NUM1, active compounds read low 1.01 | locus YDR159W, strain sac3, active compounds read low 0.93 | locus YDR162C, strain NBP2, active compounds read low 0.937 | locus YDR195W, strain ref2 1.01 | locus YDR297W, strain sur2, active compounds read low 0.999 | locus YDR318W, strain mcm21, active compounds read low 1 | locus YDR334W, strain swr1, active compounds read low 0.941 | locus YDR335W, strain msn5, active compounds read low 0.979 | locus YDR388W, active compounds read low 1.02 | locus YDR502C, strain sam2, active compounds read low 1.02 | locus YEL003W, strain gim4, active compounds read low 0.973 | locus YEL037C, strain rad23, active compounds read low 1 | locus YEL061C, strain CIN8 (second series), active compounds read low 0.988 | locus YEL061C, strain CIN8, active compounds read low 0.995 | locus YER016W, strain bim1, active compounds read low 0.953 | locus YER110C, active compounds read low 1.04 | locus YER111C, strain swi4, active compounds read low 1.01 | locus YER155C, strain BEM2 (second series), active compounds read low 1 | locus YER155C, strain BEM2, active compounds read low 0.996 | locus YER167W, strain BCK2, active compounds read low 0.982 | locus YFR010W, strain ubp6, active compounds read low 0.973 | locus YGL078C, strain dbp3, active compounds read low 1.03 | locus YGL086W, strain mad1, active compounds read low 0.991 | locus YGL167C, strain pmr1, active compounds read low 1.01 | locus YGL173C, strain kem1, active compounds read low 0.997 | locus YGL227W, strain vid30, active compounds read low 1.02 | locus YGL240W, strain doc1, active compounds read low 1.03 | locus YGL248W, strain PDE1, active compounds read low 1.01 | locus YGR078C, strain PAC10, active compounds read low 0.966 | locus YGR135W, strain pre9, active compounds read low 1.01 | locus YGR252W, strain gcn5, active compounds read low 0.983 | locus YHR013C, strain ard1, active compounds read low 0.912 | locus YHR030C, strain SLT2, active compounds read low 1.02 and 0.921 | locus YHR079C, strain IRE1 (second series), active compounds read low 1.03 | locus YHR079C, strain IRE1, active compounds read low 0.948 | locus YHR094C, strain hxt1, active compounds read low 1.03 | locus YHR129C, strain ARP1, active compounds read low 1.02 | locus YHR200W, strain rpn10, active compounds read low 1.03 | locus YIL066C, strain RNR3, active compounds read low 0.992 | locus YIL073C, strain SPO22, active compounds read low 0.902 | locus YIL125W, strain kgd1, active compounds read low 1.04 | locus YIR030C, strain dcg1, active compounds read low 1.05 | locus YJL092W, strain hpr5, active compounds read low 1.01 | locus YJL095W, strain BCK1 (second series), active compounds read low 0.951 | locus YJL095W, strain BCK1, active compounds read low 0.893 and 0.915 | locus YJL115W, strain asf1, active compounds read low 1.02 | locus YJL129C, strain trk1, active compounds read low 0.934 | locus YJL134W, strain LCB3, active compounds read low 1.01 | locus YJL154C, strain vps35, active compounds read low 1.01 | locus YJL164C, strain tpk1, active compounds read low 0.919 | locus YJL166W, strain qcr8, active compounds read low 0.955 | locus YJL168C, strain set2, active compounds read low 1.02 | locus YJL187C, strain SWE1 (second series), active compounds read low 0.995 | locus YJL187C, strain SWE1, active compounds read low 0.976 | locus YJR043C, strain POL32, active compounds read low 1.01 | locus YJR066W, strain TOR1, active compounds read low 0.84
active: locus YAL021C, strain ccr4, active compounds read low 0.703 | locus YAL026C, strain drs2, active compounds read low 0.828 | locus YBL061C, strain skt5, active compounds read low 0.855 | locus YBR023C, strain chs3, active compounds read low 0.841 | locus YBR231C, strain swc5, active compounds read low 0.776 | locus YBR279W, strain paf1, active compounds read low 0.851 | locus YCL016C, strain dcc1, active compounds read low 0.909 | locus YDR137W, strain rgp1, active compounds read low 1.35 [resistant] | locus YDR392W, strain spt3, active compounds read low 0.528 | locus YER015W, strain faa2, active compounds read low 0.842 | locus YGL253W, strain hxk2, active compounds read low 0.787 | locus YGR229C, strain SMI1, active compounds read low 0.783 | locus YHR027C, strain rpn1, active compounds read low 0.875 | locus YHR142W, strain chs7, active compounds read low 0.79
